Screen size: about 53,000 sequences; about 3,700 (7%) were called active.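 The calls were made as follows: active = gene knockdowns whose robust z-score for IL-1 alpha signal is at least 2 or at most -2, so actives lie on both sides; inactive = the rest.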 The full list was thinned out, with actives kept by preference.
Assay: Components of the Cytosolic LPS Sensing Pathway: Gene Identification via Genome-wide siRNA Screen;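 also: robust z of the log signal after scaling to non-targeting control siRNA wells of the plate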
Conditions: RAW264.7 macrophages, IL-1a HTRF, actives lie on both sides, screened at 100 nM (by protocol), cells primed 5 h with Pam3CSK4 first
In short: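 Three distinct siRNAs per gene were tested singly at 100 nM in RAW264.7 macrophages. Following Pam3CSK4 priming and 24 hour LipidA transfection, IL-1a secretion was read by HTRF.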

z-score, inactive:
CCUUCUAGUGCAUCAGUGGTT against Olfr890 -0.508
GGAGCUUCAUCUUUCAAGATT against Uqcrc2 -0.0657
GCUGGGAUGGUAUCGUUUCTT against Ripk2 0.559
GGUACUUCCUCAUUUACCUTT against Zdhhc4 0.541
GCCGUAUUCAUUAAUAAAGTT against Ash1l 0.0753
CCUACAGCCACCUAAUAGATT against Olfr1196 -0.346
GGAUGGACUCUGUUCCUGUTT against Susd2 0.956
CCCACAUCCCUAAGUUGUGTT against Kash5 1.55
GGUCGCUAUUAAGAUCAUUTT against Mark4 0.491
GCUCCUUAGAGAGAGUAUUTT against Sod3 -0.399
GGAUUUAGAUCACUUGGAGTT against Tmem68 -0.811
GCCACAUGGUUAAUAAGAGTT against Postn -1.5
GGAGCUUCGGGAGAUGAUUTT against Fdxr 0.357
GGUCUUCAUGAAAACCCUCTT against Polr2d -0.967
GGCUCAAUUUGGAAAGGACTT against Anxa8 -0.586
GCUGACUCCGUGUUUUUAATT against Arhgef18 -0.539
GGAAGACAACAACCUAGAATT against Rpn1 -0.894
GGCGAAAGUAAGACAAAGUTT against Ric8a 0.708
GGGAAGAAGAGAUUCUGAUTT against Cep250 -1.53
GGAGCUUAGAGGAACGAAUTT against Cyp2j9 1.4
GGCAAUAGCUACACCUUCATT against Csf1r 1.9
GGAAUGGAAUACAAAGUCATT against Isg20l2 -0.305
GCAGGUUUGAUAUAAAAUCTT against Uba2 0.162
GGAGUGCUUUUAAAUCCCUTT against Rreb1 -1.43
GGCGUAUUUGUCAUUUCUUTT against Dis3l 0.013
CCCAGGCUAUUUCAACAAUTT against Arhgef11 -1.24
CCUGCAAUCAAAACAUCAATT against Vmn1r10 1.13
GGACAAGCUAAGCAUUGAGTT against Atp6ap1 -1.45
GGAAAUCAAGCCCUACAUCTT against Col4a2 0.152
GGACACAUGGUGUUGACCATT against Parp12 0.0379
GGUGCUGGCAACCUUUUGUTT against Masp1 0.16
GAACAUCAUCUCACACUCATT against Olfr874 -0.000467
GAUUCUUACUUUGGUCUACTT against Olfr9 0.62
CGACCUAACCAACAUGCUUTT against Asap3 0.0248
GGCUAUCCAGAGAUACGUGTT against Snrnp25 -0.571
UUCGCUCUUGGUCCCUUCATT against Olfr1322 1.06
GCCUCAGUUUGAAAUUGUUTT against Tbrg1 -0.695
GGUGAGUGAUCUUCAGAACTT against Snx13 0.311
GCCCACAGUCAUUAAACUATT against Nipal4 0.723
CCAGAGGUCUCUAUUAAGATT against Cad -0.0939
CCAGAAGCCAUUAACUAUGTT against Lck -0.479
GCGAAUGAUAUGUAUCAGATT against Pik3r1 0.647
GCAUGCGUGAGAAACUGAUTT against Clec2e -0.152
CGGUGGCAAAAUGAGAAGUTT against Cd79a -0.142
GCUCGCACAGAAGUUACAATT against Lrrc42 -0.486
GGGACAAUCAACACAAAAUTT against Ythdf3 0.172
CCAUGUCCUAACCUGAAACTT against Zic5 0.372
GCCAUCAUCUUUGUUUAGUTT against Gm4952 -0.684
GGAUCUUGACUUUGAUAUGTT against Trpm4 0.0632
GGAAGGGACUGAUCGGUACTT against Igsf8 1.61
CCCAGGUGAGGAUUGAUAATT against Rit2 0.667
UCGAUAGCCUCAAUCAGCATT against Zfp58 -1.99
GGCCAUCCAGAAUUACAUGTT against Vash2 1.08
GCAUUCCAUGGUACAGGGUTT against Adamts4 -0.646
GGGAGAAACCUGUGCAAAUTT against Serpinb6c 0.459
CCUGGAACUUGUUGGAAGCTT against Igsf3 0.799
GGUAAAACCCAAUAGUAACTT against Gclm 0.45
CCUGCUCUAUGGCAGAACGTT against Nkx2-4 0.992
GCGGAAGUCGAAUCUGUCUTT against Aga -1.45
GGAAACAGUAGAAGAUGAGTT against Fam220a 0.151
GGUUAAGUUACUAACCCAGTT against 4931406C07Rik 1.01
GGUUAAAUGUCGUUUAUACTT against Rasa3 0.308
CGGAACUCUGCCACAAGUUTT against Zfp36 1.27
GGCCUACCCAAUUCUUAACTT against Ces1g -0.0881
GCUCAAUAGCUCAAAGUUUTT against Chsy3 -0.197
GGCACUUCCUCCCUCAACATT against 4833420G17Rik -0.57
GGGAAAACCGAAUAAAGAUTT against Ren2 -1.51
GAUGCUAGUGAACCUCAUGTT against Olfr1020 -0.765
GCAACAGGUUAGAAUAGACTT against Scd3 -1.36
GGAUCUAAGCCUGUUGUGATT against Zfp647 -0.82
GGAUCUUCUCUGCCUAUAUTT against Arpc1b -1.42
GGAUCCUCGGGAGUACAUGTT against Crybg3 0.287
CCGACAUUCAACAAGAUUUTT against Mta1 -0.092
CCGUAAGCUGUCUCUUUGUTT against Pla2g4c -1.97
GGUGCCGAACGUGUAAUUATT against Rarb 0.936
GGUAAAUCAAAUCACUGCCTT against Slamf1 0.316
GGAGGAAGCUGAACUCUGGTT against Ehmt2 -0.655
GGCUUGUUAAUGAAUGCACTT against Ankrd9 -0.894
GGGAUGGAGGAGGAGCUUATT against Bad 0.86
GGGCUGUUUGUAGCAGAUUTT against Olfr1279 -1.12
GGUGUUCAAAAAGUUUAACTT against Zswim1 1.02
GCCUGUCCUGUGAUGACAUTT against Olfr406 -1.96

z-score, active:
GGACGAGUGCCUGUUUUCATT against Med8 4.09
GGGAAGAUUGAUUUUAUCGTT against Abcb11 2.31
GGCAGCAGGAUGCAGAAAUTT against Ngef -2.43
GGCUCUAACUGUGAGAAGATT against Dll3 -2.44
GCGAAACUUCCAGAUCUAGTT against Cnot11 2.14
GGUGUUCGUCAUAUGGAAUTT against Tex46 3.71
GCCCAAACUCAAGCAAGUCTT against Trpm3 2.37
GCUUUACCUGCUCAGAAGCTT against Olfr520 -2.26
CCCAUGGAAAUCCUCAGUATT against Ctsa -2.1
GGCUUUGAUCAGCAUGAGCTT against Pak4 -2.07
GGGCUGACCAGUUUGAGUATT against Polr2h -2.7
GGAAUGUUACAUUUCAGUUTT against Adam1a 2.15
GCCCUAUCUACCAUAACACTT against Dok3 -2.11
GGUAAUGAUACCUUGAAUGTT against H60a 2.11
GGAAUAAUCAAGCUAGGGATT against Satb2 -2.2
GCUGGAGACGUAUUUGUCCTT against Olfr294 2.17
GGACCAAGUGGAAGAAGCATT against Nkx1-2 -2.02
GCCGAGAGGGAUGUGUAUATT against Psmb1 -2.54
GCCGUUAGAAACAAAGUCGTT against Taf3 -2.48
GCAGUAGGUUGCACACAUATT against Art1 -2.11
GGUCCUGGACUUCAUGCUATT against Galnt6 2.75
GCUUUGACUGGAAUGACGGTT against Pex7 -2.2
GGAGAUUUUCCAGAGGCUGTT against Josd1 -2.24
GGGCAGAGUGAUGUUGUCATT against Gsdmd -3.34
GCAGGACAACCAGCUGGUATT against Tmem107 3.43
GGAAAUUUUUCGCAUGACCTT against Ddx39b -2.13
